# Data from PubChem BioAssay (Tox21).
# Several values for one entry are separate records, joined by “and”; a condition that tells them apart may be missing. Equal values may be shown once. Results filed as inconclusive are left out. Entries that show only a call come without a potency. More than one record can exist for a structure, and the calls need not agree. Activity calls are given as the source filed them. Unless noted, calls come from the whole dose curve; as a rule, active = well fitted curve in the direction sought with a large enough effect in the repeat runs; inconclusive = weak or mixed curves; inactive = no such curve, though single readings can be large; an effect the other way counts as inactive or inconclusive.
# Experiments:
# [1] = molecular target: Thyrotropin receptor (Homo sapiens) (UniProt P16473); assay: qHTS assay to identify small molecule antagonists of the thyroid stimulating hormone receptor (TSHR) signaling pathway (AID 1259385; calls by dose curve; note: nearly all actives have a fitted effect of over 20% in size)
# Procedure, shortened: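 TSHR-HEK293 cells were plated and held 18 h at 37C/5% CO2, then given compound plus Ro20-1724 and stimulated with TSH at 1.5 ng/mL final. After 30 min at room temperature, cAMP was detected with cAMP-d2/anti-cAMP-cryptate (1 h) by fluorescence.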
# [2] = qHTS assay to identify small molecule agonists of the estrogen receptor alpha (ER-alpha) signaling pathway in the presence of an antagonist - cell viability counter screen (AID 1259386);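 note: series mostly up to about 92 µM; cells exposed to compounds for 22 h at 37 °C before the viability read; nearly all actives have a fitted effect of over 30% in size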
# Procedure, shortened: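 VM7Luc4E2, stripped-serum pre-culture 5 d; 24hr plating; +ICI-182,780 10.0nM final; cpds 15 conc, 22hr, 37C/5% CO2; CellTiter-Fluor added at 21hr, fluorescence 1hr later.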
# [3] = molecular target: Progesterone receptor (Homo sapiens) (UniProt P06401); assay: qHTS assay to identify small molecule agonists of the progesterone receptor (PR) signaling pathway (AID 1346784; calls by dose curve; note: nearly all actives have a fitted effect of over 30% in size)
# Procedure, shortened: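 PR-UAS-bla HEK 293T cells carrying a UAS-driven beta-lactamase reporter were seeded in medium with 2% charcoal-stripped FBS, preincubated 6 hr at 37C, then exposed to compounds in DMSO for 16 hr; agonism was read by LiveBLAzer B/G FRET fluorescence.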
# [4] = molecular target: Progesterone receptor (Homo sapiens) (UniProt P06401); assay: qHTS assay to identify small molecule antagonists of the progesterone receptor (PR) signaling pathway (AID 1346795; active = well fitted inhibition curve with a large enough effect in the signal ratio in the repeat runs, not every such curve was filed as active; the % refers to the signal ratio)
# Procedure, shortened: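 PR-UAS-bla HEK293T cells carrying a UAS-driven beta-lactamase reporter were plated in medium with 2% charcoal-stripped FBS and rested 6 hr at 37C. Compounds were added with 1 nM R5020 (final) for 16 hr, then FRET substrate loaded 2 hr at room temperature.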
# [5] = qHTS assay to identify small molecule agonists of the progesterone receptor (PR) signaling pathway - cell viability counter screen (AID 1346799; calls by dose curve; note: nearly all actives have a fitted effect of over 45% in size; note: potency is the fitted concentration of half-maximal effect)
# Procedure, shortened: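 PR-UAS-bla HEK293T cells, 3,000 per well in medium with 2% charcoal-stripped FBS, were preincubated 6 hr at 37C, then exposed to compounds for 16 hr; viability was read as CellTiter-Glo luminescence after 30 min at room temperature.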
# [6] = qHTS assay to identify small molecule antagonists of the TGF-beta/Smad signaling pathway - cell viability counter screen (AID 1346824); note: nearly all actives have a fitted effect of over 50% in size
# Procedure, shortened: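 SBE-bla HEK 293T cells were plated overnight at 37 C, then given compounds in DMSO plus TGF-beta1 (added as 0.25 ng/mL solution) for 5 hr. After the bla read, CellTiter-Glo was added to the same wells and luminescence read after 30 min at room temperature.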
# [7] = qHTS assay to identify small molecule agonists of the TGF-beta/Smad signaling pathway - cell viability counter screen (AID 1346829); note: top concentration of the series differs between compounds; nearly all actives have a fitted effect of over 45% in size
# Procedure, shortened: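 Tox21 qHTS format: SBE-bla HEK 293T cells treated with DMSO-dissolved compounds for 5 hr; CellTiter-Glo luminescence after 30 min at room temperature.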
# [8] = qHTS assay to identify small molecule agonists of the TGF-beta/Smad signaling pathway (AID 1346859; active = well fitted activation curve with a large enough effect in the signal ratio in the repeat runs, not every such curve was filed as active; the % refers to the signal ratio; note: series mostly up to about 77 µM)
# Procedure, shortened: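 HEK 293T cells stably carrying a beta-lactamase reporter driven by the Smad binding element were seeded overnight, exposed to DMSO-dissolved compounds for 5 hr at 37 C, 5% CO2, then loaded with FRET substrate for 2 hr at room temperature.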
# [9] = Human pregnane X receptor (PXR) small molecule agonists, qHTS cell viability counter screen (AID 1346977); note: nearly all actives have a fitted effect of over 50% in size; note: potency is the fitted concentration of half-maximal effect
# Procedure, shortened: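 PXR-Luc HepG2 cells in medium with 5% charcoal-stripped FBS were pre-incubated 5hr, then exposed to compounds for 24hr at 37C. Viability was read in the same wells by CellTiter-Fluor fluorescence, reagent added after 23hr with a 1hr incubation.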
# [10] = Caspase-3/7 induction in CHO-K1 cells by small molecules, qHTS cell viability counter screen (AID 1346979); note: nearly all actives have a fitted effect of over 35% in size; note: potency is the fitted concentration of half-maximal effect
# Procedure, shortened: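 Wild-type CHO-K1 cells were seeded at 1,500 per well, rested 5hr at 37 C, then exposed to compounds in DMSO. After 16hr, CellTiter-Fluor reagent was added and fluorescence read 1hr later as the viability measure.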
# [11] = Caspase-3/7 induction in CHO-K1 cells by small molecules, qHTS assay (AID 1346980); note: nearly all actives have a fitted effect of over 15% in size
# Procedure, shortened: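 Wild-type cells were seeded at 1,500 per well and settled 5 hr at 37 C, 5% CO2, then exposed to DMSO-dissolved compounds for 17 hr. Caspase-Glo 3/7 reagent was added, and luminescence was read after 30min at room temperature.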
# [12] = Caspase-3/7 induction in HepG2 cells by small molecules, qHTS cell viability counter screen (AID 1346981); note: nearly all actives have a fitted effect of over 30% in size; note: potency is the fitted concentration of half-maximal effect
# Procedure, shortened: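 HepG2, WT, 2,000 cells/well; 5 hr pre-incubation 37 C/5% CO2; compound pin-transferred from DMSO; 16 hr exposure; CellTiter-Fluor, 1 hr; fluorescence read.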
# [13] = molecular target: Nuclear receptor subfamily 1 group I member 2 (Homo sapiens) (UniProt O75469); assay: Human pregnane X receptor (PXR) small molecule agonists, qHTS assay (AID 1346982); note: nearly all actives have a fitted effect of over 35% in size; note: potency is the fitted concentration of half-maximal effect
# Procedure, shortened: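 Luciferase signal from ONE-Glo (30 min, room temperature) measured activation of hPXR-driven CYP3A4 reporter expression in PXR-Luc HepG2 cells treated with compounds for 24 hr at 37 C.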
# [14] = molecular target: Thyrotropin-releasing hormone receptor (Homo sapiens) (UniProt P34981); assay: qHTS assay to identify small molecule antagonists of the thyrotropin-releasing hormone receptor (TRHR) signaling pathway (AID 1346877; active = well fitted inhibition curve with a large enough effect in the repeat runs, not every such curve was filed as active; note: series mostly up to about 51 µM)
# Procedure, shortened: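 Intracellular calcium fluorescence, read kinetically every second over 3 min, reports TRH-evoked signalling in HEK293 cells carrying TRHR. Test compounds were added 5 min ahead of a 1 nM TRH challenge.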
# [15] = molecular target: Thyrotropin-releasing hormone receptor (Homo sapiens) (UniProt P34981); assay: qHTS assay to identify small molecule agonists of the thyrotropin-releasing hormone receptor (TRHR) signaling pathway (AID 1346891; calls by dose curve; note: series mostly up to about 58 µM)
# Procedure, shortened: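 TRHR-expressing HEK293 cells were plated 18 h at 37 °C/5% CO2, loaded with calcium dye 2 h at 37 °C, then given compound in DMSO; fluorescence was read kinetically for 3 min at 1 s intervals.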
# [16] = Caspase-3/7 induction in HepG2 cells by small molecules, qHTS assay (AID 1346978); note: nearly all actives have a fitted effect of over 15% in size; note: potency is the fitted concentration of half-maximal effect
# Procedure, shortened: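 Wild-type HepG2 cells (2,000/well) were settled 5 h at 37 C, 5% CO2, then exposed to compounds in DMSO for 17 h. Caspase-3/7 activity was read by luminescence 30 min after adding Caspase-Glo 3/7 reagent at room temperature.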
# [17] = qHTS assay to identify small molecule antagonists of the progesterone receptor (PR) signaling pathway - cell viability counter screen (AID 1346798); note: series mostly up to about 92 µM; nearly all actives have a fitted effect of over 50% in size
# Procedure, shortened: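 PR-UAS-bla HEK293T cells in medium with 2% charcoal-stripped FBS were treated with compounds plus R5020 for 16 hr at 37C. Cell viability was then read by CellTiter-Glo luminescence after 30 min at room temperature in the same wells.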
# [18] = molecular target: Nuclear receptor subfamily 1 group I member 2 (Rattus norvegicus) (UniProt Q9R1A7); assay: Rat pregnane X receptor (rPXR) activation by small molecules, qHTS assay (AID 1346983); details: rPXR luciferase reporter cells, One-Glo luminescence, 24 h; max activation: stronger effect = higher value; note: potency is the fitted concentration of half-maximal effect; nearly all actives have a fitted effect of over 20% in size
# Procedure, shortened: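 Cell-based rPXR luciferase reporter assay, 2,000 cells per well, rested 5hr at 37 C before compound addition in DMSO, then 24 hr at 37 C. One-Glo reagent was added and luminescence read after 30 min at room temperature.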
# Sequence of Thyrotropin-releasing hormone receptor (Homo sapiens) (P34981 whole entry, looked up): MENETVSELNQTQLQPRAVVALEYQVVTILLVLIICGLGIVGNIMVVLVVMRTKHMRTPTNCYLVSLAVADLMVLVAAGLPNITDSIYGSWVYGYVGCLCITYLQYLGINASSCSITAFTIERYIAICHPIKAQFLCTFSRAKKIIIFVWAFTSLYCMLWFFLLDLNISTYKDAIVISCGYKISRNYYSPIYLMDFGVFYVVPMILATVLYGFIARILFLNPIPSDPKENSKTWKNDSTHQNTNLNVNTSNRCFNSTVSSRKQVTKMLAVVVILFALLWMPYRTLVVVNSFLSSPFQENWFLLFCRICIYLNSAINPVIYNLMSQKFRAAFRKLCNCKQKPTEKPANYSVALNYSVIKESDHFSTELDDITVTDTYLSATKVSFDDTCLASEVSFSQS
# Sequence of Progesterone receptor (Homo sapiens) (P06401 whole entry, looked up): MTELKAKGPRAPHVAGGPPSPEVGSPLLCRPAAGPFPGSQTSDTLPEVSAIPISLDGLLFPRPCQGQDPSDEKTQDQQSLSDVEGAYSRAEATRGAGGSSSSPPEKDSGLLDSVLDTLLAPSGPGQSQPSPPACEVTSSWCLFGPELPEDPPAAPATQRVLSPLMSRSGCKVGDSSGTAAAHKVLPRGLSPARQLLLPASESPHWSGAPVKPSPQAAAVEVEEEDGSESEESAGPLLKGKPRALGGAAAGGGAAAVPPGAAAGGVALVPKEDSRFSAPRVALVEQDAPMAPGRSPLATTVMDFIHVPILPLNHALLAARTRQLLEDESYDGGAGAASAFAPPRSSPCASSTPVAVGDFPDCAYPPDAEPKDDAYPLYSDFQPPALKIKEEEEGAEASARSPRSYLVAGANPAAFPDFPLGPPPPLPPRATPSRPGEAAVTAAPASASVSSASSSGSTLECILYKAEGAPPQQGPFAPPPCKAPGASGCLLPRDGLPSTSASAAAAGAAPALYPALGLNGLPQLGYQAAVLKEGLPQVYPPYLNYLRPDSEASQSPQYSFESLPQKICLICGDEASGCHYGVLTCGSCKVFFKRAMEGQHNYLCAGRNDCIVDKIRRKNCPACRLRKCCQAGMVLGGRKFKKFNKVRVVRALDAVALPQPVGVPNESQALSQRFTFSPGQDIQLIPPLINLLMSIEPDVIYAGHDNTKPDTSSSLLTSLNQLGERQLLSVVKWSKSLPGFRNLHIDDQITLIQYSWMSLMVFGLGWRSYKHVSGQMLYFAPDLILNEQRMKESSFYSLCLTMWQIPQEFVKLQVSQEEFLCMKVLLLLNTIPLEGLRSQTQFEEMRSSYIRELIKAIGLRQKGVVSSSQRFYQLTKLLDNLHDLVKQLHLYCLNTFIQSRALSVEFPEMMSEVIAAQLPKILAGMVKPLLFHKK
# Sequence of Nuclear receptor subfamily 1 group I member 2 (Homo sapiens) (O75469 whole entry, looked up): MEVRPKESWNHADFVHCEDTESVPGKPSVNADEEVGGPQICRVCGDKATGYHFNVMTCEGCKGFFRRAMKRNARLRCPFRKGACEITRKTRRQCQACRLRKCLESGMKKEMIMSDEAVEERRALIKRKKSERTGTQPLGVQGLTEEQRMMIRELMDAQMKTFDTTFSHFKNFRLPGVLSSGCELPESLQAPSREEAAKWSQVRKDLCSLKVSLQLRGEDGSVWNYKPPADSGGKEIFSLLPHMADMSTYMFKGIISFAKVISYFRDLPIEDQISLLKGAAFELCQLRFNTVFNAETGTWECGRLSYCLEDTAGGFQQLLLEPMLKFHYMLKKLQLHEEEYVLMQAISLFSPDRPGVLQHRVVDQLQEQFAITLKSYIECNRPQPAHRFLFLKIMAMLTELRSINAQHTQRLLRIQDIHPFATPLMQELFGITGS
# Sequence of Thyrotropin receptor (Homo sapiens) (P16473 whole entry, looked up): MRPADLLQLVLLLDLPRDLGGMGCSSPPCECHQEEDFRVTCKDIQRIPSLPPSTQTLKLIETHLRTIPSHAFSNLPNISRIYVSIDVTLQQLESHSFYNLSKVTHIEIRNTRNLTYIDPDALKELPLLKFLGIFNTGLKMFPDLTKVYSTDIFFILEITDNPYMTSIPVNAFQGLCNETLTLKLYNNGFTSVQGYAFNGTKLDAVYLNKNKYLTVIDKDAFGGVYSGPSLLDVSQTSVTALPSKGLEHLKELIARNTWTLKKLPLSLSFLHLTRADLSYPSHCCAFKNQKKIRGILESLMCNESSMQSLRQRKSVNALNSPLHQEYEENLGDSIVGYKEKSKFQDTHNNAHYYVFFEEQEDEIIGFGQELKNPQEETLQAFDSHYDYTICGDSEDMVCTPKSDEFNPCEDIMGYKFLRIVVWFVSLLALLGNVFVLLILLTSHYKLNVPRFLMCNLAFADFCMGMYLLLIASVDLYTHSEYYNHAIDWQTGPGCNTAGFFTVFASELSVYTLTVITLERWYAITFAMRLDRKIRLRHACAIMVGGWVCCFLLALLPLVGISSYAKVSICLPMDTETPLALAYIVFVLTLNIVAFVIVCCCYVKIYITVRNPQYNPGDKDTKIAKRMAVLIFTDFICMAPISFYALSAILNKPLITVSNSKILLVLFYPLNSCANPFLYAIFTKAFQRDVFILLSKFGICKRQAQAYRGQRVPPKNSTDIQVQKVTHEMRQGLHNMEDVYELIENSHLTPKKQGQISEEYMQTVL
# Sequence of Nuclear receptor subfamily 1 group I member 2 (Rattus norvegicus) (Q9R1A7 whole entry, looked up): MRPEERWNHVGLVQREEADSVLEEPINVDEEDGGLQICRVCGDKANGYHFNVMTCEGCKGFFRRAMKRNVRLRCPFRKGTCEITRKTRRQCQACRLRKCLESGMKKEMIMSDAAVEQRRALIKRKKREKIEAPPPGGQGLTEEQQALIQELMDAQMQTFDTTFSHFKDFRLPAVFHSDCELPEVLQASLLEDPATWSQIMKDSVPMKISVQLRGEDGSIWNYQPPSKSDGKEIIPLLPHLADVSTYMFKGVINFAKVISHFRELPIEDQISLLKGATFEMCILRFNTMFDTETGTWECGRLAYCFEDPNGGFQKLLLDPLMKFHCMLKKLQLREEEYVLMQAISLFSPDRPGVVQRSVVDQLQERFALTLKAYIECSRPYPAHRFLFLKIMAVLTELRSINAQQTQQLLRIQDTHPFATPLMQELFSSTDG
SMILES,outcome [1],Potency [2],Potency [3],Potency [4],Potency [5],Potency [6],Potency [7],outcome [8],Potency [9],Potency [10],Potency [11],Potency [12],Potency [13],outcome [14],Potency [15],Potency [16],Potency [17],Potency [18]
CC(=O)CCc1ccccc1,inactive,inactive,inactive,inactive,inactive,inactive,inactive,inactive,inactive,inactive,inactive,inactive,inactive,,,,,
CC[Si](OC(C)=O)(OC(C)=O)OC(C)=O,inactive,inactive,inactive,,inactive,inactive,inactive,inactive,inactive,inactive,inactive,inactive,48.5 µM (active) and 48.6 µM (active),inactive,inactive,inactive,,
CCc1ccccc1O,inactive,inactive,inactive,,inactive,inactive,inactive,inactive,inactive,inactive,inactive,inactive,,inactive,,,inactive,
O=[N+]([O-])C(CO)(CO)CO,inactive,inactive,inactive,,inactive,inactive,inactive,inactive,758 nM (active) and inactive,1.7 µM (active) and inactive,inactive,4.26 µM (active) and inactive,1.35 µM (active) and inactive,inactive,,,,
O=C1CCCCC1,,inactive,inactive,inactive,inactive,inactive,inactive,inactive,inactive,inactive,inactive,inactive,inactive,inactive,inactive,inactive,inactive,
CC1=CC[C@H]2C[C@@H]1C2(C)C,inactive,inactive,inactive,,inactive,inactive,inactive,inactive,inactive,inactive,inactive,inactive,inactive,inactive,inactive,inactive,,
O=C(O)c1ccc([N+](=O)[O-])cc1,,inactive,inactive,inactive,inactive,inactive,inactive,inactive,inactive,inactive,inactive,inactive,inactive,inactive,inactive,,,
CC(C)n1c(/C=C/[C@@H](O)C[C@@H](O)CC(=O)O)c(-c2ccc(F)cc2)c2ccccc21,,inactive,inactive,,0.77 µM (active),inactive,inactive,inactive,inactive,inactive,inactive,inactive,,inactive,,12.2 µM (active),,12.6 µM (active)
